Measurements: the supplement of paper PMC11417369
The full ranking holds about 25,000 sequences; the median of “ln(normalized median fluorescence intensity)” is about 7.1, and the highest 2% start at about 10. This excerpt belongs to a sample that is enriched for the highest values.

System: PfSIP2 AP2 domain 1 (GST-tagged)
Experiment: gcPBM binding intensity (ln(normalized median fluorescence intensity)); higher = stronger DNA binding
Procedure, shortened: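 The highest Masliner-normalised natural-log median intensity across replicate spots of either probe orientation is reported as binding intensity. GST-tagged P. falciparum DNA-binding domains expressed in E. coli were applied for 1 h to an Agilent 4 × 180k array of primer-extended double-stranded 36-bp intergenic genomic probes plus negative controls, and bound protein was detected with Alexa488 anti-GST antibody and scanned at 488 nm.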

Sequence	gcPBM binding intensity (ln)
TATATATATATATATACATGCATATTTTTTATTTTT [TGCATGCA_site464]	9.67
AAATACATAACTTAAAATTTGTTCATATCTATACAT [TGCATGCA_negctrl_site249]	6.94
TATATATTTATTAAATGTACATAACAAAAATGGTAT [XGTACX_site3577]	7.41
TGCGGAAATAAGTGCACACATAGATATATGTATTTT [CACACA_site3689]	10.8
TCTATTTTTTATATGGTGCATTGTTCTTATTAATAT [GTGCAC_site9392]	10.5
AAAAAAAAAAAAGAAACACACATATATATATATATA [CACACA_site140]	8.95
TATTTTTAGAAAATAAAGAAGGAGAATTGAAAATAT [CACACA_negctrl_site361]	7.06
ATTATATACATATATGCACACAAAAAAATATATATT [CACACA_site8508]	7.28
CATAATATGTGGACTTTACACACTTGTTTTAAAATT [CACACA_site819]	6.87
AATGTGATAATATACACACACGCATATATATATATA [CACACA_site323]	9.89
GACATATTCCCCCCCACACACACACCCACATACATA [CACACA_site2302]	9.81
AATATTACAATTTGGTGTACAGGTGCACATGCCTCA [XGTACX_site1730]	11.5
GTAGACATTATAATGGTGCAAAAAAATTAACAAAAA [GTGCAC_site9891]	10.5
GGCGTATGTGTATATACACACCCACGTATATAAATA [CACACA_site7489]	7.08
TAGTTGCACATGTATACACACAAAAAATATTTTATG [CACACA_site475]	7.68
GGAAAAAGAAATTAATGTACATGTGGATGTATGAGG [XGTACX_site5468]	7.25
CACCAATTCATATGCACACACATCTGCATATTATAT [CACACA_site1773]	7.43
AAAAAAAAATACATATGTACTTATGTATAATGTTGT [XGTACX_site8104]	7.14
TACTGTATTATAATTATGATTGACGAAATTAAAAAT [GTGCAC_negctrl_site358]	6.91
CATTATGTACAAAAAGTGCAATATATATTAACACTG	8.23
TATCTTATAAACTCTGCACACATAATATATTAAATG [CACACA_site8587]	9.1
GTAAGAAAGAAAGGAAGTACGTAAGAAAGTAAGAAC [XGTACX_site1239]	7.27

Sequence	gcPBM binding intensity (ln)
TAAATATATATATGTGTGCACTTCTTCATTTTAATA [GTGCAC_site9537]	9.97
ATATTATAAAATAAAAGTACACAATTATATATATAT [XGTACX_site8812]	8.6
AATATTTACAGACATGCGCACACATAAATAAATAAT [CACACA_site8760]	8.81
TTTTTTTTTGTTATGTTGCACTTTGCCATATTATTA [GTGCAC_site9844]	7.93
ACACTTAAATATTGTTGTACAAAATGATAAAATGTA [XGTACX_site4588]	7.13
AAATACTTAACATTGGTGCATATTTGTAAAATTATT [GTGCAC_site9515]	10.7
TGAACAGGTCATAATTTACACACTATATATTTTATT [CACACA_site8123]	6.87
TAAAAAAAAACATATACACACAAAAACGTACACATA [CACACA_site1354]	7.29
CATTATGTCATAAATGCACACATATATATATACATA [CACACA_site8454]	7.38
AATTCATTTTACCCATGTACACAATTATATTTTATA [XGTACX_site4127]	7.23
ATTTTATATAATACATGTACAAAAGTTTAAATTTAT [XGTACX_site6196]	7.13
ATTAAGACACATTGCACACGTGCACCCATAGAAAAA [CACACA_site408]	12.2
ATTTATTTATACAAAGTGCAATATTTTGTTAAAGTC [GTGCAC_site9618]	7.89
TTTTTTAAAAGAAAATAAAAAATAAGCATAATATGA [CACACA_negctrl_site1574]	7.06
AAAACCTAAAAGTCTTAAATTTTAAATATACCTACA [GTGCAC_negctrl_site492]	6.6
TATTAAATTATATAGACACACATTATGTATATATAT [CACACA_site345]	7.49
TTTTTTATAAATCAAATGAAAAATAAACTATTCAGA [CACACA_negctrl_site1568]	6.59
TAAATATATATATAAGTGCATTATATATATATATAA	8.97
CGCATATTTTATGTTTGTACTCATATGAATATCATA [XGTACX_site4717]	6.97
TTTATATTTTTTTTTGCACACTTTAAAAAAATATAT [CACACA_site1146]	7.4
TATAAATATATGTATGCACACATTTTTTTTGGAAAA [CACACA_site1070]	8.1
CATTTTTTTTTATAAATACACACGTACGGGTGCATA [CACACA_site1569]	10.9

Sequence	gcPBM binding intensity (ln)
AGTTATTTTTATATTTCACACACATATACTTTTACA [CACACA_site9357]	7.21
ATATGAAAGGTGTACACACGCACACCCAAAAAAATA [CACACA_site2911]	7.93
TATAAAAATGTGCACACACACACATATTTATATTTA [CACACA_site6826]	8.97
AATATTTCTCATTTTGTGCACTGAAAAATGTAATAT	10.2
TGTGTGTGTATATGTGTGCACATATAAAATAGAAGA [GTGCAC_site9714]	8.95
TTTCATAACAAAAAAGTGCAAAATAGCACGAACATT [GTGCAC_site9703]	8.82
TTTTCAATATATTAATGTACGAATACGCAAATAAGA [XGTACX_site1613]	7.23
TGATTCTGTCATGGTGCACACCAGAACCATTATAAA [CACACA_site1965]	11.9
GGTGCACCCATATACACACACAAATACAATGATAAA [CACACA_site1132]	12.4
ATAAAATTATTATATACATGCAAAATTAATATATTG [TGCATGCA_site507]	6.84
TTTATTTTTATTTTTGTGCACGGGATTAAATAAAAG [GTGCAC_site9842]	10.5
ATCATATTTTTATGTGTGCACTTTTTTTTTTTTTTT [GTGCAC_site9555]	10.8
CATATATAAATATATACACACATATATATATATATA [CACACA_site1365]	9.43
GCTTTAATCTGAAAGTGTACAGATAATATATTTATA [XGTACX_site2462]	7.15
TAATAAAAAAAGTGCACACACATAATATATATATAT [CACACA_site3340]	10.4
CATATAAGACAAAAGGTGCAATTTTAATGCTTTTAT [GTGCAC_site9432]	9.98
ATATTAAAATTTTAATGTACATGCGTATGTAGGAAT [XGTACX_site1673]	7.39
TTTAAAAAAAATATGTGTACTTAATATTTTCATATA [XGTACX_site7421]	6.78
TATTTTATATAAAGGTGTACTTATACAAAAATATAT [XGTACX_site7435]	7.22
GTTATAAATGCATATACACACATACGTACATACATA [CACACA_site7655]	7.4
